ChEMBL document CHEMBL1157539, “Thousands of chemical starting points for antimalarial lead identification” (Nature, 2010)

Tested on: Plasmodium falciparum
Experiment: GSK_TCMDC: Inhibition of Plasmodium falciparum Dd2 in whole red blood cells, using parasite LDH activity as an index of growth. Test compounds present at 2uM
Type: functional

Row | Compound | Inhibition [%]
1 | Cc1nnnn1-c1ccc(C(=O)N2CCC3(CC2)CN(Cc2ccc(Cl)c(Cl)c2)C(=O)O3)cc1 | 99
2 | Cc1cccc2nc(-c3cccc(-c4cccc(CN5CCN(c6ccc(C#N)cn6)CC5)c4)c3)[nH]c12.O=C(O)C(F)(F)F | 34
3 | O=C(O)C(F)(F)F.OC1CCCN(Cc2ccc(-c3cccc(-c4nc5cc(F)ccc5[nH]4)c3)cc2)C1 (stereo not given) | 49
4 | CN1CCCN(Cc2ccc(-c3ccc(NS(=O)(=O)c4cccc5cccnc45)cc3)cc2)CC1.O=C(O)C(F)(F)F | 85
5 | CCN(CCCN1CCCCC1)c1cc(C)nc(Nc2ccc(OC)cc2)n1.O=C(O)C(F)(F)F | 24
6 | COc1c(C2CCN(CCCCNC(=O)c3ccc(-c4ccc(C#N)cc4)nc3)CC2)ccc2c1CCCC2 | 67
7 | COC(=O)c1cccc(CN(CCC(O)(C(F)(F)F)C(F)(F)F)C(=O)CC2CCCC2)c1 | 53
8 | O=C(Nc1cccc(C2=NCCN2)c1)Nc1cccc(C2=NCCN2)c1 [IMIDOCARB] | 99
9 | COc1cc(OC)c(NC(=O)Nc2ccnc3ccccc23)cc1Cl | 9
10 | COc1ccc2nccc([C@@H](O)CN3CCC(NC(=O)/C=C/c4cccc(C)c4)CC3)c2c1 | 28
11 | CN(C)CCNC(=O)c1cccc(-c2cnc3ccc(NCc4ccc(Cl)c(Cl)c4)nn23)c1 | 53
12 | NC(=O)c1ccc(NCC(=O)Nc2cccc(-c3cccc(-c4nc5cc(F)ccc5[nH]4)c3)c2)cc1 | 32
13 | CC1CN(Cc2ccc(-c3ccc(-c4nc5cc(F)ccc5[nH]4)cc3)cc2)CC(C)O1.O=C(O)C(F)(F)F (stereo not given) | 93
14 | NCCNS(=O)(=O)c1ccc(-c2ccnc3[nH]c(-c4ccncc4)cc23)cc1.O=C(O)C(F)(F)F | 95
15 | Br.CC1(C)NC(N)=NC(=N)N1OCCSc1ccccc1 | 95
16 | C=CCOc1ccc(-c2c(C)[nH]c(C)c(Br)c2=O)cc1 | 96
17 | Cl.N=C1C=C(N)C(=O)c2ccccc21 | 85
18 | CC1(C)N=C(N)N=C(N)N1c1ccc(I)cc1.Cl | 1
19 | Cc1ccc(O)cc1Nc1c(C(N)=O)cnc2ccc(-c3cncs3)cc12 | 99
20 | COc1cc2cc(C(=O)Nc3ccccc3)c(N)nc2cc1OC | 0

Row | Compound | Inhibition [%]
21 | Cc1cccc2nc(-c3cccc(-c4ccc(NC(=O)Nc5ccc(Cl)c(Cl)c5)cc4)c3)[nH]c12 | 83
22 | O=C(/C=C/c1ccc(Cl)c(Cl)c1)NCCCCCN1CCCN(C(=S)Nc2ccc(Cl)cc2)CC1 | 10
23 | CN1CCC(NCc2ccc(-c3ccc(S(=O)(=O)NC4CCC4)s3)cc2)CC1.O=C(O)C(F)(F)F | 31
24 | COc1cc2nc(N3CCN(c4nc(N)c5cc(OC)c(OC)cc5n4)CC3)nc(N)c2cc1OC | 99
25 | NCC1CCCN1Cc1ccc(-c2cccc(-c3nc4cc(C(F)(F)F)ccc4[nH]3)c2)cc1.O=C(O)C(F)(F)F (stereo not given) | 97
26 | COc1cc(Nc2ncc3c(C)nc(-c4cccc(Nc5ccc(CN6CCS(=O)(=O)CC6)cc5)c4)n3n2)cc(OC)c1OC | 79
27 | COc1ccc2c(=NN=Cc3cccnc3)cc(C)[nH]c2c1 | 12
28 | CC(C)(C)c1nn(-c2ccc(Cl)cc2)c2[nH]c(=O)c(CNCc3cccs3)cc12 | 77
29 | CCCCNc1cc(C)nc(NCc2ccccc2)n1 | 37
30 | O=c1ccc2ccc(F)cc2n1CCN1CCC(NCc2ccc(-c3ccccn3)s2)CC1 | 30
31 | COc1ccc(-n2nc(C(=O)NCCC3=CCCCC3)c3ccccc3c2=O)cc1 | 59
32 | O=C(Nc1ccc(-c2ccc(-c3nc4ccccc4[nH]3)s2)cc1)Nc1ccsc1 | 54
33 | CC(C)(C)c1ccc(CNC(=O)c2ccc(-c3nc4cc(C(C)(C)C)ccc4[nH]3)cc2)cc1 | 49
34 | Cn1nc(-c2ccc(CNC3CCc4ccccc43)cc2)c2cnc(NCCCN3CCCC3)nc21 (stereo not given) | 22
35 | CC(C)NCc1cccc(-c2ccc(NC(=O)c3ccc(C#N)cc3)cc2)c1.O=C(O)C(F)(F)F | 8
36 | Cc1cc(NC(=O)c2cccs2)ccc1OC1CCN(Cc2ccccc2)C1.O=C(O)C(F)(F)F (stereo not given) | 87
37 | O=C(Nc1ccccc1)N1CCOC(CCN2CCC(F)(F)CC2)(c2ccc(Cl)c(Cl)c2)C1 (stereo not given) | 100
38 | CC(C)CCn1c(Sc2ccc(C#N)c([N+](=O)[O-])c2)nnc1-c1ccccc1Cl | 38
39 | COc1ccc2nccc(N3CCC(CCNCc4ccc5c(n4)NC(=O)CS5)CC3)c2n1.Cl | 75
40 | CS(=O)(=O)c1ccccc1CNC(=O)c1ccc(-c2ccc(-c3nc4cc(C(F)(F)F)ccc4[nH]3)s2)cc1 | 76

Tested on: HepG2
Experiment: GSK_TCMDC: Percent inhibition of human HepG2 cell line. Test compounds present at 10uM.
Type: functional

Row | Compound | Inhibition [%]
41 | Cc1nnnn1-c1ccc(C(=O)N2CCC3(CC2)CN(Cc2ccc(Cl)c(Cl)c2)C(=O)O3)cc1 | 2
42 | Cc1cccc2nc(-c3cccc(-c4cccc(CN5CCN(c6ccc(C#N)cn6)CC5)c4)c3)[nH]c12.O=C(O)C(F)(F)F | 11
43 | O=C(O)C(F)(F)F.OC1CCCN(Cc2ccc(-c3cccc(-c4nc5cc(F)ccc5[nH]4)c3)cc2)C1 (stereo not given) | 28
44 | CN1CCCN(Cc2ccc(-c3ccc(NS(=O)(=O)c4cccc5cccnc45)cc3)cc2)CC1.O=C(O)C(F)(F)F | 35
45 | CCN(CCCN1CCCCC1)c1cc(C)nc(Nc2ccc(OC)cc2)n1.O=C(O)C(F)(F)F | 23
46 | COc1c(C2CCN(CCCCNC(=O)c3ccc(-c4ccc(C#N)cc4)nc3)CC2)ccc2c1CCCC2 | 54
47 | COC(=O)c1cccc(CN(CCC(O)(C(F)(F)F)C(F)(F)F)C(=O)CC2CCCC2)c1 | 0
48 | O=C(Nc1cccc(C2=NCCN2)c1)Nc1cccc(C2=NCCN2)c1 [IMIDOCARB] | 16
49 | COc1cc(OC)c(NC(=O)Nc2ccnc3ccccc23)cc1Cl | 19
50 | COc1ccc2nccc([C@@H](O)CN3CCC(NC(=O)/C=C/c4cccc(C)c4)CC3)c2c1 | 16
51 | CN(C)CCNC(=O)c1cccc(-c2cnc3ccc(NCc4ccc(Cl)c(Cl)c4)nn23)c1 | 31
52 | NC(=O)c1ccc(NCC(=O)Nc2cccc(-c3cccc(-c4nc5cc(F)ccc5[nH]4)c3)c2)cc1 | 15
53 | CC1CN(Cc2ccc(-c3ccc(-c4nc5cc(F)ccc5[nH]4)cc3)cc2)CC(C)O1.O=C(O)C(F)(F)F (stereo not given) | 40
54 | NCCNS(=O)(=O)c1ccc(-c2ccnc3[nH]c(-c4ccncc4)cc23)cc1.O=C(O)C(F)(F)F | 0
55 | Br.CC1(C)NC(N)=NC(=N)N1OCCSc1ccccc1 | 68
56 | C=CCOc1ccc(-c2c(C)[nH]c(C)c(Br)c2=O)cc1 | 5
57 | Cl.N=C1C=C(N)C(=O)c2ccccc21 | 99
58 | CC1(C)N=C(N)N=C(N)N1c1ccc(I)cc1.Cl | 16
59 | Cc1ccc(O)cc1Nc1c(C(N)=O)cnc2ccc(-c3cncs3)cc12 | 21
60 | COc1cc2cc(C(=O)Nc3ccccc3)c(N)nc2cc1OC | 0

Row | Compound | Inhibition [%]
61 | Cc1cccc2nc(-c3cccc(-c4ccc(NC(=O)Nc5ccc(Cl)c(Cl)c5)cc4)c3)[nH]c12 | 53
62 | O=C(/C=C/c1ccc(Cl)c(Cl)c1)NCCCCCN1CCCN(C(=S)Nc2ccc(Cl)cc2)CC1 | 7
63 | CN1CCC(NCc2ccc(-c3ccc(S(=O)(=O)NC4CCC4)s3)cc2)CC1.O=C(O)C(F)(F)F | 31
64 | COc1cc2nc(N3CCN(c4nc(N)c5cc(OC)c(OC)cc5n4)CC3)nc(N)c2cc1OC | 13
65 | NCC1CCCN1Cc1ccc(-c2cccc(-c3nc4cc(C(F)(F)F)ccc4[nH]3)c2)cc1.O=C(O)C(F)(F)F (stereo not given) | 24
66 | COc1cc(Nc2ncc3c(C)nc(-c4cccc(Nc5ccc(CN6CCS(=O)(=O)CC6)cc5)c4)n3n2)cc(OC)c1OC | 2
67 | COc1ccc2c(=NN=Cc3cccnc3)cc(C)[nH]c2c1 | 0
68 | CC(C)(C)c1nn(-c2ccc(Cl)cc2)c2[nH]c(=O)c(CNCc3cccs3)cc12 | 5
69 | CCCCNc1cc(C)nc(NCc2ccccc2)n1 | 23
70 | O=c1ccc2ccc(F)cc2n1CCN1CCC(NCc2ccc(-c3ccccn3)s2)CC1 | 0
71 | COc1ccc(-n2nc(C(=O)NCCC3=CCCCC3)c3ccccc3c2=O)cc1 | 0
72 | O=C(Nc1ccc(-c2ccc(-c3nc4ccccc4[nH]3)s2)cc1)Nc1ccsc1 | 25
73 | CC(C)(C)c1ccc(CNC(=O)c2ccc(-c3nc4cc(C(C)(C)C)ccc4[nH]3)cc2)cc1 | 21
74 | Cn1nc(-c2ccc(CNC3CCc4ccccc43)cc2)c2cnc(NCCCN3CCCC3)nc21 (stereo not given) | 27
75 | CC(C)NCc1cccc(-c2ccc(NC(=O)c3ccc(C#N)cc3)cc2)c1.O=C(O)C(F)(F)F | 15
76 | Cc1cc(NC(=O)c2cccs2)ccc1OC1CCN(Cc2ccccc2)C1.O=C(O)C(F)(F)F (stereo not given) | 7
77 | O=C(Nc1ccccc1)N1CCOC(CCN2CCC(F)(F)CC2)(c2ccc(Cl)c(Cl)c2)C1 (stereo not given) | 20
78 | CC(C)CCn1c(Sc2ccc(C#N)c([N+](=O)[O-])c2)nnc1-c1ccccc1Cl | 20
79 | COc1ccc2nccc(N3CCC(CCNCc4ccc5c(n4)NC(=O)CS5)CC3)c2n1.Cl | 32
80 | CS(=O)(=O)c1ccccc1CNC(=O)c1ccc(-c2ccc(-c3nc4cc(C(F)(F)F)ccc4[nH]3)s2)cc1 | 90
